About 79,000 compounds went through this panel and 15% of them were active in at least one assay; those are over-represented in the sample as a whole. No stated cut-off is given here; in the data, active means growth inhibition above about 70%; inactive means the rest.
Tests used:
[1] = NCI Yeast Anticancer Drug Screen. Data for the rad50 strain (AID 155);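 further: 0% = growth of vehicle-only cultures of the same strain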; details: S. cerevisiae rad50 strain growth inhibition; at 50.0 µM; hits give high values
In short: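 Vehicle-treated cultures provide the reference for the growth inhibition reported for compound-exposed, repair-deficient yeast.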

[2] = NCI Yeast Anticancer Drug Screen. Data for the mec2-1 strain (AID 157); details: S. cerevisiae mec2-1 strain, at 50.0 µM, hits give high values
In short: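 Mutant yeast (mec2-1) grown with compound; growth inhibition relative to vehicle control reported.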

[3] = NCI Yeast Anticancer Drug Screen. Data for the sgs1 mgt1 strain (AID 161);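 further: 0% = growth of cultures given vehicle only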; details: S. cerevisiae sgs1 mgt1 strain, at 50.0 µM, hits give high values
In short: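 Growth of a repair-deficient yeast mutant was monitored after compound treatment and expressed as inhibition relative to vehicle-treated cultures.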

[4] = NCI Yeast Anticancer Drug Screen. Data for the cln2 rad14 strain (AID 165);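 further: 0% = growth equal to vehicle treated cultures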; details: S. cerevisiae cln2 rad14 strain, at 50.0 µM, hits give high values
In short: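 Readout is yeast growth inhibition versus vehicle-treated controls, using a strain with cln2 and rad14 alterations exposed to compound.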

[5] = NCI Yeast Anticancer Drug Screen. Data for the bub3 strain (AID 167); details: S. cerevisiae bub3 mutant strain, at 50.0 µM, hits give high values
In short: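 Mutant yeast screening strain plus compound; vehicle-treated cultures serve as the 0% inhibition reference.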

[6] = NCI Yeast Anticancer Drug Screen. Data for the mlh1 rad18 strain (AID 175); details: S. cerevisiae mlh1 rad18 strain growth inhibition; at 50.0 µM; hits give high values
In short: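 Genetically defined yeast (DNA repair-deficient) exposed to compounds; growth inhibition determined relative to vehicle.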

Measured: growth inhibition

CCC1c2c(cc(=O)[nH]c2O)C(=O)N1Cc1ccccc1 (stereo not given)
inactive: [1] 12.3% | [2] 6.4% | [3] 7.75% | [4] 4.25% | [5] 1.15% | [6] -0.1%

O=C(NC1CCCCC1)Oc1ccc(Cl)cc1Cl
inactive: [1] 4.8% | [2] 23.9% | [3] 28.2% | [4] -8.45% | [5] 35.6% | [6] 31.9%

CN(C)c1nc(Oc2nc(N(C)C)nc(N(C)C)n2)nc(N(C)C)n1
inactive: [1] -21.8% | [2] -26.6% | [3] -30.9% | [4] -8.5% | [5] -21.4% | [6] -31.9%

C/C(=C/C(=O)Nc1ccc2ccccc2c1)Nc1ccc2ccccc2c1
inactive: [1] -5.4% | [2] 6.65% | [3] 5.9% | [4] -8.95% | [5] 10.4% | [6] -15.1%

COC(=O)NC1=Nc2ccc(Cl)cc2NS1
inactive: [1] 2.4% | [2] -10.2% | [3] -25.1% | [4] 2.05% | [5] 22.1% | [6] -4.65%

CCOC(=O)C(Cc1c[nH]c2ccccc12)NCCN (stereo not given)
inactive: [1] -4.85% | [2] 4.8% | [3] -1.45% | [4] -9.95% | [5] -7.25% | [6] -3.8%

CCCCC(ON=C(C)C)C(=O)OC (stereo not given)
inactive: [1] 19.3% | [2] 31.6% | [3] -10.2% | [4] 12.1% | [5] 1.25% | [6] 24.4%

CC(C)(C)CP(=S)(CCP(CCP(=S)(CC(C)(C)C)CC(C)(C)C)CCP(=S)(CC(C)(C)C)CC(C)(C)C)CC(C)(C)C
inactive: [1] -0.75% | [2] -14.6% | [3] -18% | [4] 9.6% | [5] 0.65% | [6] -16.1%

CN1C(c2ccco2)NC(=O)C12CCN(Cc1ccccc1)CC2 (stereo not given)
inactive: [1] 24.8% | [2] 7.25% | [3] 15.2% | [4] 10.2% | [5] 16.8% | [6] 16.1%

CCOC(=O)c1c[nH]c(=S)[nH]c1=O
inactive: [1] 9.25% | [2] -8.4% | [3] 18.7% | [4] -15.1% | [5] -1.2% | [6] -10.8%

COC1CC(OC2C(C)OC(OC3C(C)OC(OC4C(O)CC(O[C@H]5CC[C@@]6(C)C(=CC[C@]7(O)[C@@H]6C[C@@H](OC(=O)/C=C/c6ccccc6)[C@@]6(C)[C@]7(O)CC[C@@]6(O)C(C)=O)C5)OC4C)CC3OC)CC2OC)OC(C)C1O (stereo not given in full)
inactive: [1] -13.4% | [2] 7.95% | [3] -8.6% | [4] 16.2% | [5] -6.75% | [6] -53.8%

C[N+]([O-])=C(c1ccccc1)c1ccccc1
inactive: [1] -15.7% | [2] 5.55% | [3] -9.4% | [4] 4.5% | [5] -30.8% | [6] -4.9%

C=CCCCCCCCCC(=O)OCC(C)C
inactive: [1] 11.3% | [2] 22.4% | [3] 15.9% | [4] -27.2% | [5] -24.1% | [6] 17.4%

CCCCOC(=O)/C=C/C(=O)N1CCN(C(=O)/C=C/C(=O)OCCCC)C(C)C1 (stereo not given)
inactive: [1] 33.7% | [2] 24.7% | [3] 20.8% | [4] -11.1% | [5] 24.9% | [6] 34.6%

CC(=O)C1COC(O)C1C (stereo not given)
inactive: [1] -5.45% | [2] -21.9% | [3] -15.2% | [4] 13.4% | [5] -24.6% | [6] 2.05%

CC(C)C1NC(=O)NC1=O (stereo not given)
inactive: [1] -4% | [2] -23.2% | [3] -3.7% | [4] 10.7% | [5] 0.65% | [6] -4.4%

COc1ccc2c(c1)c1c3c(ccc4ncn2c43)N(CCO)CCN=1
inactive: [1] -19.6% | [2] -52% | [3] -25.9% | [4] -23.5% | [5] -12% | [6] 1.6%

COC(OC)c1cccc2c1C(=O)CCC1(CC2)OCCCCO1
inactive: [1] 0.3% | [2] -21.1% | [3] -22.8% | [4] 3.6% | [5] -39.9% | [6] -11.2%

Cc1cccc(Cl)c1NC(=O)Nc1ccc(C#N)cc1
inactive: [1] 15.4% | [2] -10.6% | [3] 17.9% | [4] 5.35% | [5] -3.45% | [6] -1%

Cn1c(N)c(NC(=O)CC#N)c(=O)n(C)c1=O
inactive: [1] 20.9% | [2] 2.7% | [3] 27.3% | [4] 21% | [5] -9.85% | [6] 21.1%

— PubChem BioAssay (NCI)
